This note sets out measurements from PubChem BioAssay.

The source made the active and inactive calls.

This test is described as follows: growth effects on S. cerevisiae YJM789 – YJM789 clinical isolate, OD600, 24 h, basal, primary screen (AID 1089).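 Also: growth of clinical yeast isolate S. cerevisiae YJM 789 seeded 1000 cells per well; test concentration not given here.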 As to conditions: higher = more signal, called active from +8 up or from −8 down.
On to `CCCNC(=O)[C@@]1(Sc2ccc(C)cc2)CC(=O)N(Cc2ccccc2Cl)[C@@H]1c1ccc(CO)cc1`, for which the z-score was -1.08 (inactive).

Consider `C[C@H]1COC(=O)[C@H](Cc2ccccc2)NC(=O)[C@@H](C)COC(=O)[C@H](Cc2ccccc2)NC1=O`, for which the z-score was -0.743 (inactive).

On to `CC(C)N1CC=CC23O[C@@H]4/C=C\CCCOC(=O)C4[C@H]2C(=O)N(CCO)[C@@H]3C1=O` (stereo partly specified), for which the z-score is -1.92 (inactive).

As for `COC(=O)[C@@]1(Cc2ccc(OC)cc2)[C@H]2c3cc(C(=O)N(C)C)n(CCc4ccc(OC)c(Br)c4)c3C[C@H]2CN1C(=O)c1ccccc1`, the z-score is 0.557 (inactive).

Turning to `COCCOC(=O)N1C(=O)[C@@]2(c3cc(C#CCCO)ccc31)[C@H](c1ccc(O)cc1)N1[C@H](c3ccccc3)[C@H](c3ccccc3)OC(=O)[C@H]1[C@@H]2C(=O)Nc1nc2ccccc2s1`, the z-score was -0.123 (inactive).

Turning to `C=CC[C@]1(C(=O)N2CCCCC2)N=C(c2ccc(OCCCO)cc2)O[C@H]1c1ccccc1N=[N+]=[N-]`, the z-score is -0.534 (inactive).

For `CCCC=C(CCC)[C@@H](NS(=O)(=O)c1cccc(C(F)(F)F)c1)c1ccc(C(=O)OC)cc1`, the z-score was 0.483 (inactive).

As to `COc1ccc([Si](C)(C)[C@@H]2[C@@H](CC(=O)N(CCO)Cc3ccccc3)O[C@]3(C(=O)N(Cc4cccc(N5CCC5=O)c4)c4ccccc43)[C@H]2C)cc1`, the z-score is -1.16 (inactive).

As for `COc1cc([C@@H]2N[C@H](C(=O)O)Cc3c2[nH]c2ccccc32)cc(OC)c1OC`, the z-score was -0.258 (inactive).

For the compound `COCC(=C=CC[C@H](O)c1ccc(OCCO)cc1)C[C@H](O)c1ccccn1`, the z-score is 0.725 (inactive).

Turning to `COCCOC(=O)N1C(=O)[C@@]2(c3cc(C#CC4(O)CCCCCC4)ccc31)[C@H](C(=O)N1CCCCCCC1)[C@H]1C(=O)O[C@H](c3ccccc3)[C@H](c3ccccc3)N1[C@@H]2c1ccc(O)cc1`, the z-score was -0.971 (inactive).

With `C=CCC(OC(C)=O)[C@@H]1[C@@H](N(Cc2cc3ccccc3o2)C(=O)c2ccc(C)cc2)c2cc(OCCCO)ccc2N1C(=O)c1ccc2ccccc2n1` (stereo partly specified), the z-score is -0.0537 (inactive).

With `C=C(COC)C(=O)CC[C@H](OC(=O)c1ccccc1-c1ccccc1C(=O)O)c1cccc(OCCO)c1`, the z-score is -22.6 (active).

For the compound `CC(C)[Si](OCC[C@H]1O[C@]2(C(=O)N(Cc3ccccc3)c3ccccc32)[C@@H](C)[C@@H]1[Si](C)(C)O)(C(C)C)C(C)C`, the z-score was 1.11 (inactive).

`CO[C@H]1COC(=O)CC=C[C@H](C)[C@@H](OC)COC(=O)CC=C[C@@H]1C`: the z-score is -0.49 (inactive).

Consider `COCCOC(=O)N1C(=O)[C@@]2(c3cc(C#CC4=CCCCC4)ccc31)[C@H](C(=O)NC[C@H](O)c1ccccc1)[C@H]1C(=O)O[C@H](c3ccccc3)[C@H](c3ccccc3)N1[C@@H]2c1ccccc1OCCO`, for which the z-score was 2.24 (inactive).

Take `COc1cc2c(cc1OC)CN(C(=O)[C@H]1[C@@H]3C(=O)O[C@@H](c4ccccc4)[C@@H](c4ccccc4)N3[C@@H](c3ccc(O)cc3)[C@]13C(=O)Nc1ccc(C#CC4(O)CCCCCC4)cc13)CC2`: the z-score was 0.377 (inactive).

For `CN(C)C(=O)[C@@]1(Cc2ccccc2N=[N+]=[N-])N=C(c2ccc(OCCCO)cc2)O[C@H]1c1ccccc1CN=[N+]=[N-]`, the z-score is -1.92 (inactive).

On to `CO[C@H]1COC(=O)[C@@H](C)COC(=O)[C@H](Cc2ccccc2)NC(=O)CC=C[C@H]1C`, for which the z-score was -0.662 (inactive).

Consider `CC(=O)NCCCC[C@@H]1NC(=O)[C@H]2C[C@@H](C(=O)NCCCCCCN(C)C)[C@@H](c3cccc(OCCO)c3)N2C1=O`, for which the z-score was -1.05 (inactive).

Regarding `C=CCC(OC(C)=O)[C@@H]1[C@@H](N(Cc2ccc(-c3ccccc3)cc2)C(=O)c2ccc(-c3ccccc3)cc2)c2cc(OCCCO)ccc2N1C(=O)Cc1ccc(OC)cc1` (stereo partly specified), the z-score was -0.809 (inactive).

In the case of `COCCCNC(=O)[C@@H]1c2ccccc2C(=O)N(CC23CC4CC(CC(C4)C2)C3)[C@H]1c1ccc(CO)cc1`, the z-score is 0.4 (inactive).

For the compound `C=CCN1C(=O)[C@]2(O[C@H](CCn3cc(CCO)nn3)[C@@H]([Si](C)(C)c3ccc(OC)cc3)[C@@H]2C)c2cc(NC(=O)c3ccc(OC)cc3)ccc21`, the z-score is 1.46 (inactive).

As to `C=C(CCCC)/C(=C/C[C@@H](OC(=O)c1ccncc1)c1ccc(CO)o1)c1cnc2ccccc2c1`, the z-score is 0.396 (inactive).

On to `COC(=O)Cn1c(C(=O)N2CCCC2)cc2c1C[C@H]1CN(C(=O)c3ccccc3)[C@@](Cc3ccc(OC)cc3)(C(=O)OC)[C@@H]21`, for which the z-score was 0.742 (inactive).

Turning to `C=C(CCCC)C(=O)CC[C@@H](OC(C)=O)c1ccccc1OCCO`, the z-score is -0.837 (inactive).

Consider `CCOC(=O)C[C@H]1[C@H](OC(=O)c2cc3ccccc3oc2=O)[C@@H](NC(=O)C2CCCCC2)c2cc(OCCCO)ccc2N1C(=O)c1ccc2ccccc2n1`, for which the z-score is 0.152 (inactive).

`COC(=O)C(CC#Cc1ccc2c(c1)[C@]1(C(=O)N2)[C@H](C(=O)N2CCCCCCC2)[C@H]2C(=O)O[C@H](c3ccccc3)[C@H](c3ccccc3)N2[C@@H]1c1ccc(O)cc1)C(=O)OC`: the z-score is -0.428 (inactive).

For the compound `C=C[C@H](OC)[C@@H](OC(=O)Nc1ccc(SC)cc1)c1ccc(O)c(F)c1`, the z-score was -1.83 (inactive).

Turning to `O=C1O[C@@H](c2ccccc2)[C@@H](c2ccccc2)N2[C@@H](c3ccc(OCCO)cc3)[C@]3(C(=O)Nc4ccc(C#CCCO)cc43)[C@@H](C(=O)N3CCN(c4ncccn4)CC3)[C@H]12`, the z-score was 0.772 (inactive).

In the case of `C=CCC(OC(C)=O)[C@@H]1[C@@H](N(Cc2cccc3ccccc23)C(=O)Cc2ccc(F)cc2)c2cc(OCCCO)ccc2N1C(=O)Cc1ccc2ccccc2c1` (stereo partly specified), the z-score was -0.167 (inactive).

Turning to `O=C1O[C@@H](c2ccccc2)[C@@H](c2ccccc2)N2[C@@H](c3ccc(O)cc3)[C@]3(C(=O)Nc4ccc(C#CC5(O)CCCCCC5)cc43)[C@@H](C(=O)Nc3nc4ccccc4s3)[C@H]12`, the z-score was 0.775 (inactive).

As for `C#CCCCON=C1C[C@@H](O)[C@@H](O)[C@@H]2[C@@H]3C(=O)N(Cc4ccc5c(c4)OCO5)C(=O)[C@@H]3CC[C@@H]12`, the z-score was 0.755 (inactive).

Consider `O=C1O[C@H](c2ccccc2)[C@H](c2ccccc2)N2[C@H]1[C@@H](C(=O)NC[C@H](O)c1ccccc1)[C@]1(C(=O)Nc3ccc(C#CC4(O)CCCCCC4)cc31)[C@H]2c1ccc(OCCO)cc1`, for which the z-score is 1.93 (inactive).

Regarding `CCOC(=O)C1=C[C@@H](c2ccccc2)N(S(=O)(=O)c2ccc(C)cc2)[C@H]1c1ccc(F)cc1`, the z-score is 0.575 (inactive).

Regarding `O=[N+]([O-])c1ccc(C[n+]2ccc3ccc(O)cc3c2)o1`, the z-score is -0.0384 (inactive).
